# PubChem BioAssay (Tox21)
# Values without a mark were called inactive. Results filed as inconclusive are left out. Entries that show only a call come without a potency. Calls of active or inactive are those of the source. The call rests on the fitted dose curve; in most records, active means well fitted curve in the direction sought with a large enough effect in the repeat runs; inconclusive means weak or mixed curves; inactive means no such curve, though single readings can be large; an effect the other way counts as inactive or inconclusive.
# Experiments:
# [1] = A CellTox Green Cytotoxicity Assay to monitor cytotoxicity in HEK293 cells - 40 hour (AID 1224871); further: nearly all actives have a fitted effect of over 45% in size
# How it was run: (§1)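 Fluorescence from a DNA-binding dye excluded by viable cells was measured repeatedly in the same HEK293 wells (600 cells/well) during continuous compound exposure at 37 C. Each assay gives one read point: 0, 8, 16, 24, 32 or 40 h.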
# [2] = qHTS RealTime-Glo MT Cell Viability Assay in HEK293 cells - 16 hour (AID 1224872); further: top concentration of the series differs between compounds; nearly all actives have a fitted effect of over 50% in size
# How it was run: (§2)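 Viability tracked continuously by luminescence as live cells reduce a prosubstrate for NanoLuc; HEK293 cells preincubated 5 h, compound-treated at 37 C, and read at 0, 8, 16, 24, 32 and 40 h.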
# [3] = qHTS RealTime-Glo MT Cell Viability Assay in HepG2 cells - 8 hour (AID 1224873); further: nearly all actives have a fitted effect of over 55% in size
# How it was run: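 HepG2 cells (600/well) mixed with RealTime-Glo MT reagent, settled 5 h at 37 C/5% CO2 before compound addition. Nonlytic NanoLuc luminescence from viable-cell prosubstrate reduction read repeatedly during 40 h treatment at 37 C.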
# [4] = qHTS RealTime-Glo MT Cell Viability Assay in HEK293 cells - 40 hour (AID 1224874); conditions: RealTime-Glo luminescence; max response: hits give low values; further: nearly all actives have a fitted effect of over 50% in size
# How it was run: (§3)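 Luminescence, which tracks viable cell number through reduction of the prosubstrate to a NanoLuc substrate, was read over continuous 37 C culture. Cells (600/well) were premixed with reagent and rested 5 h before 23 nL of compound in DMSO was pinned.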
# [5] = A CellTox Green Cytotoxicity Assay to monitor cytotoxicity in HEK293 cells - 24 hour (AID 1224875); further: series mostly up to about 77 µM; nearly all actives have a fitted effect of over 45% in size
# How it was run: as §1
# [6] = A CellTox Green Cytotoxicity Assay to monitor cytotoxicity in HepG2 cells - 16 hour (AID 1224876); further: nearly all actives have a fitted effect of over 45% in size
# How it was run: (§4)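 Real-time cytotoxicity: fluorescence of a cell-impermeant cyanine dye binding DNA of dead HepG2 cells, measured repeatedly (0–40 h) during compound exposure at 37 C. Cells seeded 600/well with reagent, dosed after 5 h.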
# [7] = A CellTox Green Cytotoxicity Assay to monitor cytotoxicity in HepG2 cells - 24 hour (AID 1224878); further: nearly all actives have a fitted effect of over 45% in size
# How it was run: as §4
# [8] = A CellTox Green Cytotoxicity Assay to monitor cytotoxicity in HepG2 cells - 40 hour (AID 1224879); further: nearly all actives have a fitted effect of over 40% in size
# How it was run: as §4
# [9] = qHTS RealTime-Glo MT Cell Viability Assay in HEK293 cells - 0 hour (AID 1224880)
# How it was run: as §3
# [10] = A CellTox Green Cytotoxicity Assay to monitor cytotoxicity in HEK293 cells - 32 hour (AID 1224881); further: nearly all actives have a fitted effect of over 40% in size
# How it was run: as §1
# [11] = A CellTox Green Cytotoxicity Assay to monitor cytotoxicity in HepG2 cells - 0 hour (AID 1224882); further: nearly all actives have a fitted effect of over 35% in size
# How it was run: as §4
# [12] = A CellTox Green Cytotoxicity Assay to monitor cytotoxicity in HepG2 cells - 32 hour (AID 1224883); further: nearly all actives have a fitted effect of over 50% in size
# How it was run: as §4
# [13] = A CellTox Green Cytotoxicity Assay to monitor cytotoxicity in HEK293 cells - 8 hour (AID 1224884); further: nearly all actives have a fitted effect of over 35% in size
# How it was run: as §1
# [14] = qHTS RealTime-Glo MT Cell Viability Assay in HepG2 cells - 16 hour (AID 1224885); further: nearly all actives have a fitted effect of over 50% in size
# How it was run: (§5)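 Viability was tracked continuously by NanoLuc luminescence from prosubstrate reduced by living HepG2 cells, at successive time points over 40 h of compound exposure. Cells with reagent were preincubated 5 h at 37 °C before compound addition.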
# [15] = qHTS RealTime-Glo MT Cell Viability Assay in HEK293 cells - 24 hour (AID 1224886)
# How it was run: as §2
# [16] = qHTS RealTime-Glo MT Cell Viability Assay in HEK293 cells - 8 hour (AID 1224887); further: nearly all actives have a fitted effect of over 50% in size; further: potency means the concentration at half of the fitted maximal effect
# How it was run: as §3
# [17] = qHTS RealTime-Glo MT Cell Viability Assay in HepG2 cells - 0 hour (AID 1224889); further: nearly all actives have a fitted effect of over 50% in size
# How it was run: as §5
# [18] = A CellTox Green Cytotoxicity Assay to monitor cytotoxicity in HepG2 cells - 8 hour (AID 1224890); further: nearly all actives have a fitted effect of over 45% in size
# How it was run: as §4
# [19] = qHTS RealTime-Glo MT Cell Viability Assay in HepG2 cells - 32 hour (AID 1224877); further: nearly all actives have a fitted effect of over 55% in size
# How it was run: as §5
# [20] = A CellTox Green Cytotoxicity Assay to monitor cytotoxicity in HEK293 cells - 16 hour (AID 1224888); further: nearly all actives have a fitted effect of over 35% in size
# How it was run: as §1
Structure (SMILES),Potency [1],Potency [2],Potency [3],max response [4] [%],Potency [5],Potency [6],Potency [7],Potency [8],Potency [9],Potency [10],Potency [11],Potency [12],Potency [13],Potency [14],Potency [15],Potency [16],Potency [17],Potency [18],Potency [19],Potency [20]
CCOc1ncc(F)c(=O)[nH]1,inactive,inactive,inactive,-0.726,inactive,inactive,inactive,inactive,inactive,inactive,inactive,inactive,inactive,inactive,inactive,inactive,inactive,inactive,–,–
CCCCOC(=O)CCCCC(=O)OCCCC,inactive,inactive,inactive,–,inactive,inactive,inactive,inactive,inactive,inactive,inactive,inactive,inactive,inactive,inactive,inactive,inactive,–,inactive,–
CCC(C)(C)C(=O)O,inactive,inactive,inactive,–,inactive,inactive,inactive,inactive,inactive,inactive,inactive,inactive,inactive,inactive,inactive,inactive,inactive,inactive,inactive,inactive
CC(=O)OCC1=C(C(=O)O)N2C(=O)[C@@H](NC(=O)CSc3ccncc3)[C@H]2SC1,inactive,inactive,inactive,5.21,inactive,inactive,inactive,inactive,inactive,inactive,inactive,inactive,inactive,inactive,inactive,inactive,–,inactive,–,inactive
CC[C@H]1OC(=O)[C@H](C)[C@@H](O[C@H]2C[C@@](C)(OC)[C@@H](O)[C@H](C)O2)[C@H](C)[C@@H](O[C@@H]2O[C@H](C)C[C@H](N(C)C)[C@H]2O)[C@](C)(O)C[C@@H](C)C(=O)[C@H](C)[C@@H](O)[C@]1(C)O,inactive,inactive,inactive,–,inactive,inactive,inactive,inactive,inactive,inactive,inactive,inactive,inactive,inactive,inactive,inactive,inactive,–,inactive,inactive
CC[C@H]1OC(=O)[C@H](C)[C@@H](O[C@H]2C[C@@](C)(OC)[C@@H](O)[C@H](C)O2)[C@H](C)[C@@H](O[C@@H]2O[C@H](C)C[C@H](N(C)C)[C@H]2O)[C@](C)(O)C[C@@H](C)CN(C)[C@H](C)[C@@H](O)[C@]1(C)O,inactive,inactive,inactive,–,inactive,inactive,inactive,inactive,inactive,inactive,inactive,inactive,inactive,inactive,inactive,inactive,inactive,inactive,inactive,inactive
CCNc1nc(N)nc(Cl)n1,inactive,inactive,inactive,–,inactive,inactive,inactive,inactive,inactive,inactive,inactive,inactive,inactive,inactive,inactive,inactive,inactive,inactive,inactive,inactive
CN=C(N)NC(=O)Nc1c(C)cccc1C,inactive,inactive,inactive,–,inactive,inactive,inactive,inactive,inactive,inactive,inactive,inactive,inactive,inactive,inactive,inactive,inactive,–,inactive,inactive
CCCCCCCCCCCCCC(=O)OCC(O)CO (stereo not drawn),inactive,inactive,inactive,-0.733,–,inactive,inactive,inactive,inactive,–,inactive,inactive,inactive,inactive,inactive,inactive,inactive,inactive,inactive,–
Cc1ccc2c(c1)CCCN2,inactive,inactive,inactive,–,inactive,inactive,inactive,inactive,inactive,inactive,inactive,inactive,inactive,inactive,inactive,inactive,–,inactive,inactive,inactive
CC1CCc2nccnc21 (stereo not drawn),inactive,inactive,inactive,-2.75,inactive,–,–,–,inactive,inactive,inactive,inactive,inactive,inactive,inactive,inactive,–,inactive,inactive,inactive
Nc1c(Cl)cc(Cl)cc1[N+](=O)[O-],inactive,inactive,inactive,7.12,inactive,–,–,–,inactive,inactive,inactive,–,inactive,inactive,inactive,inactive,inactive,inactive,inactive,–
CC(=O)C(=O)CC(C)C,inactive,inactive,inactive,9.63,inactive,inactive,inactive,inactive,inactive,inactive,inactive,inactive,inactive,inactive,inactive,inactive,inactive,inactive,–,inactive
CCCC(=O)OC(=O)CCC,inactive,inactive,inactive,–,inactive,inactive,inactive,inactive,inactive,inactive,inactive,inactive,inactive,inactive,–,inactive,inactive,–,–,inactive
CCOCCC(=O)OCC,inactive,–,inactive,4.01,inactive,inactive,inactive,inactive,inactive,inactive,inactive,inactive,inactive,inactive,inactive,inactive,–,inactive,inactive,inactive
CCCCCCCC/C=C\CCCCCCCC(=O)OCCO,inactive,–,inactive,-0.425,inactive,inactive,inactive,inactive,inactive,inactive,inactive,inactive,inactive,inactive,–,57.8 µM (active),–,inactive,inactive,inactive
COc1ccc(C2C(=O)c3ccccc3C2=O)cc1,inactive,–,inactive,4.61,inactive,inactive,inactive,inactive,inactive,inactive,inactive,inactive,inactive,inactive,inactive,inactive,inactive,inactive,inactive,inactive
Cc1ccc2nc(N)[nH]c(=O)c2c1Sc1ccncc1,inactive,inactive,–,–,inactive,inactive,inactive,inactive,inactive,inactive,inactive,inactive,inactive,–,inactive,inactive,inactive,inactive,inactive,inactive
